This note sets out measurements from a collection of fitness landscapes (doi:10.1126/science.1257360).

In all, about 140,000 sequences were measured (“enrichment ratio after two sorts for PhoP signalling”: median about 0, highest 2% from about 11 on). This is one part of a sample in which the highest values are shown more often than they occur.

Sequences and labels used below:
B1: PhoQ; a variant is named by its letters at X, in order, P23837 (parent)
chain: MKKLLRLFFPLSLRVRFLLATAAVVLVLSLAYGMVALIGYSVSFDKTTFRLLRGESNLFYTLAKWENNKLHVELPENIDKQSPTMTLIYDENGQLLWAQRDVPWLMKMIQPDWLKSNGFHEIEADVNDTSLLLSGDHSIQQQLQEVREDDDDAEMTHSVAVNVYPATSRMPKLTIVVVDTIPVELKSSYMVWSWFIYVLSANLLLVIPLLWVAAWWSLRPIEALAKEVRELEEHNRELLNPATTRELTSLVRNLNRLLKSERERYDKYRTTLTDLTHSLKTPLXXLQXXLRSLRSEKMSVSDAEPVMLEQISRISQQIGYYLHRASMRGGTLLSRELHPVAPLLDNLTSALNKVYQRKGVNISLDISPEISFVGEQNDFVEVMGNVLDNACKYCLEFVEISARQTDEHLYIVVEDDGPGIPLSKREVIFDRGQRVDTLRPGQGVGLAVAREITEQYEGKIVAGESMLGGARMEVIFGRQHSAPKDE

In the assay the parent is B1. As to the kind of experiment: enrichment ratio after two sorts for PhoP signalling (ratio (wild type AVST 3.29)); higher = more functional. The note with it: with PhoP (E. coli).
For EHCK, the enrichment ratio is ≤ 0.25.

For DQHH, the enrichment ratio was ≤ 0.25. The figure for AQEG is ≤ 0.25; for LKYY it is ≤ 0.25. For FGWK the value was ≤ 0.25; for SEER, ≤ 0.25; for RPGL, ≤ 0.25. The figure for QQNH is 12.7; for QPNH it is ≤ 0.25. As for QENH, the enrichment ratio was 70.4. For QQNS the value was 8.87. The figure for QLNH is ≤ 0.25; for QQSH it is ≤ 0.25; for HNFM it is ≤ 0.25. For KEFR the value was ≤ 0.25.

In the case of THMP, the enrichment ratio is ≤ 0.25. Take HPVY: the enrichment ratio was ≤ 0.25.

Consider MNCR, for which the enrichment ratio is ≤ 0.25. The figure for RSFL is ≤ 0.25. Regarding YTFQ, the enrichment ratio is ≤ 0.25. The figure for TIQM is 48.5; for TIPM it is ≤ 0.25. The figure for TINM is 15.1. For TICK the value was 1.1; for AIQM, ≤ 0.25.

For TIWM, the enrichment ratio was ≤ 0.25. In the case of TIGM, the enrichment ratio amounted to 21.8. The figure for TINY is ≤ 0.25; for TINS it is 9.25.

As for TITM, the enrichment ratio was 17.6.

As to RIQM, the enrichment ratio is ≤ 0.25.

Consider TIYM, for which the enrichment ratio worked out at 2.83.

As to PGVE, the enrichment ratio was ≤ 0.25. For FAIN the value was 0.294; for WTRP, ≤ 0.25; for TKVF, 3.68. Turning to ANGQ, the enrichment ratio was ≤ 0.25. With SYDT, the enrichment ratio is ≤ 0.25.

For the variant PICE, the enrichment ratio is ≤ 0.25. For LWID the value was ≤ 0.25. The figure for FPRV is ≤ 0.25. For TRYF the value was ≤ 0.25. On to GPCS, for which the enrichment ratio was ≤ 0.25. For the variant NCLV, the enrichment ratio amounted to 1.12. The figure for AANL is ≤ 0.25. The figure for AAAI is 1.63; for AACA it is 7.7. On to AACL, for which the enrichment ratio came out at 11.3. For KACV the value was ≤ 0.25; for AACK, ≤ 0.25; for AACS, 17.3.

AACV: the enrichment ratio was determined as 16.2. The figure for IACL is ≤ 0.25; for AACE it is 6.4.

With ANCV, the enrichment ratio amounted to 3.79. The figure for AACI is 12.2.

Turning to NQPV, the enrichment ratio was ≤ 0.25.

On to KGDN, for which the enrichment ratio is ≤ 0.25. The figure for WHVG is ≤ 0.25; for HKAD it is ≤ 0.25. Turning to LHMM, the enrichment ratio was ≤ 0.25. For the variant SKQW, the enrichment ratio is ≤ 0.25. For QCCL the value was ≤ 0.25; for LETR, ≤ 0.25; for DAMY, ≤ 0.25. The figure for MRVV is ≤ 0.25. The figure for ASVT is 15.2; for ASHQ it is ≤ 0.25.

ASVA: the enrichment ratio was determined as 4.82. The figure for ASMQ is 29.9. For ASVY the value was 2.98; for ASTD, ≤ 0.25; for KSVV, ≤ 0.25. The figure for ASVK is 0.907. For the variant ASVL, the enrichment ratio worked out at 16.7. The figure for ASRL is ≤ 0.25; for ASVV it is 14.5; for EVAW it is ≤ 0.25. The figure for DHDV is ≤ 0.25; for YAYW it is ≤ 0.25. The figure for ANRY is ≤ 0.25. On to RTRT, for which the enrichment ratio was ≤ 0.25. The figure for WPGL is ≤ 0.25; for KSAF it is ≤ 0.25; for ASVG it is 14.7. The figure for ASMN is 19.6. For AHAF the value was ≤ 0.25; for ASNL, 4.93.

KSVG: the enrichment ratio was ≤ 0.25. For ASMG the value was 17.6; for ASMD, ≤ 0.25. Consider ASVC, for which the enrichment ratio turned out to be 5.25. The figure for ASMW is 5.78; for ASQN it is ≤ 0.25; for ASAF it is 15.1. The figure for VSHV is ≤ 0.25. For the variant ELII, the enrichment ratio was ≤ 0.25. The figure for DHGN is ≤ 0.25; for NHFI it is ≤ 0.25.

For the variant QTFL, the enrichment ratio came out at 1.72. The figure for YDLL is ≤ 0.25; for QRFQ it is ≤ 0.25; for EHKV it is ≤ 0.25. The figure for LCMI is ≤ 0.25.

As for IHER, the enrichment ratio is ≤ 0.25. The figure for LAPE is ≤ 0.25; for VIMD it is ≤ 0.25. For ASSI the value was 15.8.

Consider ASVP, for which the enrichment ratio is ≤ 0.25. In the case of VHTG, the enrichment ratio is ≤ 0.25. Consider VRSI, for which the enrichment ratio was ≤ 0.25. For AMTG the value was 2.78; for ASVM, 12.1.

As to ASVI, the enrichment ratio is 5.75. The figure for KSMK is ≤ 0.25; for ASRK it is ≤ 0.25.

Take ASMA: the enrichment ratio is 2.9. The figure for ASMK is 17; for AITG it is 11.5; for YVIL it is ≤ 0.25. Take LYCG: the enrichment ratio is ≤ 0.25. For RRIS the value was ≤ 0.25; for NHAY, ≤ 0.25. The figure for QIHN is ≤ 0.25; for YWDR it is ≤ 0.25; for YHEQ it is ≤ 0.25.

Take IKMW: the enrichment ratio is ≤ 0.25. The figure for ASMV is 7.76; for ASMI it is 13.5.

In the case of ASMS, the enrichment ratio was 5.31. For ASWG the value was ≤ 0.25; for ASEG, ≤ 0.25.

For the variant ASIG, the enrichment ratio was found to be 12. The figure for ASHE is ≤ 0.25; for ASTG it is 14.7; for ASVE it is 21.7. Take KSVE: the enrichment ratio was ≤ 0.25. With PNRW, the enrichment ratio was ≤ 0.25. Regarding LAVR, the enrichment ratio was ≤ 0.25.

As for IMSG, the enrichment ratio is ≤ 0.25. As to RHEW, the enrichment ratio is ≤ 0.25. The figure for QSKD is ≤ 0.25.

As for VADS, the enrichment ratio is ≤ 0.25. For DWYQ the value was ≤ 0.25. The figure for YRSW is ≤ 0.25; for YTAS it is ≤ 0.25; for MAAS it is 1.31. For MTAS the value was 12; for ICAS, ≤ 0.25; for DMAS, ≤ 0.25. In the case of KMAS, the enrichment ratio is ≤ 0.25. For the variant MKAS, the enrichment ratio is ≤ 0.25. For MCAS the value was 14; for MFAS, ≤ 0.25. The figure for TMAS is 15; for MMAS it is 15.4. For VCAS the value was ≤ 0.25. On to NQNV, for which the enrichment ratio is ≤ 0.25. As for NTIL, the enrichment ratio was ≤ 0.25. The figure for MCAI is 8.95. The figure for GQFV is ≤ 0.25. The figure for PTRG is ≤ 0.25. With IQLY, the enrichment ratio is ≤ 0.25. The figure for QVYW is ≤ 0.25; for GCPS it is ≤ 0.25. Regarding SHMN, the enrichment ratio is ≤ 0.25. On to NHMN, for which the enrichment ratio is ≤ 0.25. The figure for TSMN is 12.3; for FSMN it is 1.56; for THMN it is 12.7.

For TGMN, the enrichment ratio is 34.8.

On to RGMN, for which the enrichment ratio is ≤ 0.25. For GGMN the value was ≤ 0.25.

Turning to KSMN, the enrichment ratio was ≤ 0.25. For the variant RHML, the enrichment ratio is ≤ 0.25. For RVMN the value was ≤ 0.25; for GNFW, ≤ 0.25; for LDMA, ≤ 0.25. For ESWV the value was ≤ 0.25; for KCLD, ≤ 0.25; for RANI, ≤ 0.25. For GSMV the value was 17.2; for GSCS, 5.76; for GSCI, 10.8. As for GSIV, the enrichment ratio is 8.6. For GSCL the value was 21.5; for GSWV, ≤ 0.25; for GSCV, 16.6. On to GSCA, for which the enrichment ratio was found to be 0.424. For GSMW the value was ≤ 0.25; for FTHE, ≤ 0.25. The figure for HIYR is ≤ 0.25; for AWLF it is ≤ 0.25. For YRSQ the value was ≤ 0.25; for HSMV, 17; for HSMG, 1.29. With HSWV, the enrichment ratio is ≤ 0.25. The figure for HSMW is ≤ 0.25; for HSMH it is ≤ 0.25. For HSMI the value was 17.4.
